Data from PubChem BioAssay (EPA / NIEHS).
Several values for one entry are separate records, joined by “and”; a condition that tells them apart may be missing. Equal entries are not always repeated. Results filed as inconclusive are left out. Some structures have more than one record in an assay (separate samples or runs), and their calls can disagree. Activity calls are given as the source filed them. How the source made its calls, unless noted: active means hit-call score of the fitted dose curve at least 0.9, where 1 is the maximum; inactive means score below 0.9. Peptide text beside a SMILES is read from it.

Experiments:
[1] = BSK_BT_PBMCCytotoxicity: PBMC Cytotoxicity Assessment in the BioMAP Diversity Plus: BT Assay (AID 2284225); settings: primary human B cells with PBMC;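 further: PBMC viability measured by Alamar Blue dye reduction fluorescence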
Procedure, shortened: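 Viability by Alamar Blue reduction (6 h, ex/em 546/580 nm) after 90 h culture of SEB/TSST-1-activated PBMC (20 ng/mL each) given compound 1 h before activation. DMSO served as baseline for curve fitting.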

[2] = read-out: Secreted IgG (sIgG), gene 3500; test: BSK_BT_sIgG: BioMAP Diversity Plus: BT Assay for Secreted IgG (sIgG) Biomarker Activity (AID 2284226); settings: primary human B cells with PBMC
Procedure, shortened: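 ELISA quantitation of secreted IgG from human B cells co-cultured with PBMC, sampled 24 h post-dosing. Values fitted relative to DMSO vehicle as baseline, positive fitting direction.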

[3] = CCTE_Shafer_MEA_dev_AB: CCTE's Alamar Blue Assay for Cytotoxicity in the Neural Network Formation Assay, Shafer Lab (AID 2284083; active means hit-call score of the fitted dose curve at least 0.9, where 1 is the maximum;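 further: resazurin reduction fluorescence as viability of cultured neurons; twelve days of exposure from plating with re-dosing on DIV 5 and 9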)
Procedure, shortened: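 Resazurin fluorescence, relative to DMSO, gauges viability after twelve days of exposure that began at plating of rat cortical neurons (1.5 x 10^5 cells/well, 48-well MEA); treatment renewed with full medium exchange on DIV 5 and 9.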

[4] = CCTE_Shafer_MEA_dev_mutual_information_norm: CCTE's Neural Network Formation Assay for Mutual Information Normalization, Shafer Lab (AID 2284091);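 on AC50: mutual information between electrodes summarised as area under curve across four recording days; potency is for a decrease in mutual information relative to DMSO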
Procedure, shortened: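 Shared information across electrodes, tracked on days 5, 7, 9 and 12 of network development and collapsed as trapezoidal area under the curve. Rat cortical cultures were treated continuously from plating, with treatment renewed at feeds on DIV 5 and 9; DMSO baseline, negative-direction fit.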

[5] = CCTE_Shafer_MEA_dev_correlation_coefficient_mean: CCTE's Neural Network Formation Assay for Mean Correlation Coefficient, Shafer Lab (AID 2284093);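 on AC50: well mean pairwise spike train correlation integrated as AUC over recording days 5 to 12; potency fitted for loss of correlation relative to DMSO vehicle wells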
Procedure, shortened: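 Primary rat cortical neurons on PEI-coated 48-well MEA plates (16 electrodes/well) were exposed from plating day 0 through DIV12, with compound renewed at DIV5 and 9. Pairwise spike correlations were averaged per well; trapezoidal AUC across DIV5, 7, 9, 12.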

[6] = UKN2_HCS_IMR90_neural_migration: University of Konstanz (UKN) Leist Lab Neural Crest Cell Migration Assay in human induced IMR90 Pluripotent Stem Cells (UKN2) (AID 2284204); settings: actives raise or lower the signal
Procedure, shortened: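 High-content imaging of calcein-AM and Hoechst stained cells quantifies migration into a stopper-defined gap after 24 h compound exposure. Neural crest cells from IMR90 iPSC migrated 24 h in EGF/FGF N2-S medium before dosing; DMSO baseline.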

[7] = IUF_NPC1b_proliferation_BrdU_72hr: Leibniz Research Institute for Environmental Medicine (IUF) 72-hour Neural Progenitor Cell Bromodeoxyuridine (BrdU) Proliferation Assay (NPC1b) (AID 2284207)
Procedure, shortened: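 Human fetal cortex-derived (GW 16-19) neural progenitor spheres, 0.25-0.35 mm, one per well in EGF/FGF proliferation medium, exposed to compound for 72 h at 37C, pH 7.2-7.6. BrdU incorporation over the final 16 h read by luminescence ELISA, relative to DMSO.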

[8] = IUF_NPC1a_proliferation_area_72hr: Leibniz Research Institute for Environmental Medicine (IUF) 72-hour Neural Progenitor Cell Proliferation Area Assay (NPC1a) (AID 2284208)
Procedure, shortened: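 hNPC spheres (human fetal cortex, GW 16-19), one per poly-Hema U-bottom well; EGF+FGF medium; dosed day 0, no re-dosing; 72 h, 37C, 5% CO2; phase-contrast sphere area; DMSO = baseline; minus-GF = positive ctrl.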

[9] = IUF_NPC1_viability_72hr: Viability Assessment at 72 hours in the Leibniz Research Institute for Environmental Medicine (IUF) Neural Progenitor Cell Proliferation Assay (NPC1) (AID 2284209)
Procedure, shortened: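 Viability was measured by resazurin-to-resorufin fluorescence (alamar blue) after 72 h of continuous exposure without compound renewal. Each well held one hNPC sphere (gestational week 16-19 fetal cortex, 0.25-0.35 mm) cultured in EGF/FGF proliferation medium at 37C and pH 7.2-7.6.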

[10] = CCTE_Mundy_HCI_Cortical_Synap_Neur_Matur_NeuriteSpotCountPerNeuriteLength: CCTE's Synaptogenesis and Neurite Maturation Assay in rat cortical cells for Neurite Spot Count per Neurite Length, Mundy Lab (AID 2284210)
Procedure, shortened: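 Synaptophysin spots per unit neurite length, measured by automated imaging of MAP2/synaptophysin/Hoechst-stained neurons. Cultures from rat cortex received chemical at DIV 7 with media change through DIV 12; glial growth arrested by AraC at DIV 5; DMSO baseline.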

[11] = CCTE_Mundy_HCI_Cortical_Synap_Neur_Matur_BPCount: CCTE's Synaptogenesis and Neurite Maturation Assay in rat cortical cells for Branch Point Count, Mundy Lab (AID 2284211)
Procedure, shortened: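 HCI read-out of branch points from MAP2/synaptophysin/Hoechst immunofluorescence; rat cortical cultures, AraC DIV 5, dosing DIV 7, fixed DIV 12; fit in positive direction vs DMSO baseline.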

[12] = CCTE_Mundy_HCI_Cortical_NOG_NeuriteCount: CCTE's Neurite Outgrowth Assay in rat cortical cells for Neurite Count, Mundy Lab (AID 2284212);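 further: cells fixed about two days after chemical exposure began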
Procedure, shortened: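 Rat cortical primary cells; compound added 2 h post-plating, 1/10 dilution of working solution. Anti-betaIII-tubulin/AF488 ICC; ArrayScan neurite count vs DMSO.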

[13] = CCTE_Mundy_HCI_Cortical_NOG_NeuriteLength: CCTE's Neurite Outgrowth Assay in rat cortical cells for Neurite Length, Mundy Lab (AID 2284213)
Procedure, shortened: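 First, rat primary cortical cells were plated and, 2 h later, given test chemical as a 1/10 dilution. Finally, βIII-tubulin immunostaining enabled automated imaging of neurite length.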

[14] = CCTE_Mundy_HCI_Cortical_Synap_Neur_Matur_NeuriteLength: CCTE's Synaptogenesis and Neurite Maturation Assay in rat cortical cells for Neurite Length, Mundy Lab (AID 2284214)
Procedure, shortened: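 Neurite length quantified by automated high-content imaging of MAP2, synaptophysin and Hoechst staining. Rat cortical cells received chemical from DIV 7 to DIV 12 […], glial growth arrested by AraC at DIV 5; DMSO baseline.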

[15] = CCTE_Mundy_HCI_Cortical_Synap_Neur_Matur_NeuriteSpotCountPerNeuron: CCTE's Synaptogenesis and Neurite Maturation Assay in rat cortical cells for Neurite Spot Count per Neuron Count, Mundy Lab (AID 2284215)
Procedure, shortened: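 Read-out: neurite-associated synaptophysin puncta per neuron, imaged by high-content analysis after MAP2, synaptophysin and Hoechst staining. Rat primary cortical cultures, dosed DIV 7 through DIV 12; DMSO served as baseline.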

[16] = CCTE_Mundy_HCI_Cortical_Synap_Neur_Matur_SynapseCount: CCTE's Synaptogenesis and Neurite Maturation Assay in rat cortical cells for Synapse Count, Mundy Lab (AID 2284218)
Procedure, shortened: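 High-content imaging of synaptophysin puncta per MAP2-positive neuron (Hoechst nuclei) in rat cortical cells exposed DIV 7–12 after glial arrest with AraC at DIV 5; decrease relative to DMSO scored.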

[17] = CCTE_Mundy_HCI_Cortical_Synap_Neur_Matur_NeuriteCount: CCTE's Synaptogenesis and Neurite Maturation Assay in rat cortical cells for Neurite Count, Mundy Lab (AID 2284222);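 further: exposure from day 7 to day 12 in vitro with readout at day 12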
Procedure, shortened: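 Rat cortical neurons, 96-well; AraC DIV 5; chemical + media change DIV 7; end DIV 12. Fix PFA/Hoechst, anti-MAP2 + anti-synaptophysin IF. HCI neurite count vs DMSO baseline.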

[18] = CCTE_Mundy_HCI_Cortical_Synap_Neur_Matur_CellBodySpotCount: CCTE's Synaptogenesis and Neurite Maturation Assay in rat cortical cells for Cell Body Spot Count, Mundy Lab (AID 2284223)
Procedure, shortened: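 Read-out: cell body-associated synaptophysin puncta per neuron, imaged after MAP2, synaptophysin and Hoechst staining. Rat cortical cells, AraC DIV 5, chemical dosing DIV 7, fixation DIV 12. Activity fitted in positive direction relative to DMSO baseline.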

[19] = CCTE_Mundy_HCI_hNP1_Pro_ResponderAvgInten: CCTE's Proliferation Assay in human neuroprogenitor cells, Mundy Lab (AID 2284224; active means hit-call score of the fitted dose curve at least 0.9, where 1 is the maximum;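 further: human neural progenitor cells hNP1 derived from WA09 embryonic stem cells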)
Procedure, shortened: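 Proliferation was scored as BrdU labelling intensity in human neural progenitors derived from WA09 embryonic cells, measured 26.25 hours after chemical dosing. Activity was fitted relative to DMSO.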

[20] = TAMU_PeakParms_SingleDonor1434_Chronotropy: Texas A&M University (TAMU) 1.5-hr Human Induced Pluripotent Stem Cell (iPSC)-derived Cardiomyocytes Calcium (Ca+2) Flux Assay for Cardiotoxicity: Chronotropy (changes in peak frequency) (AID 2284217); settings: actives raise or lower the signal
Procedure, shortened: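 Beat rate, as mean Ca2+-flux peak frequency, was read from donor 1434 iPSC cardiomyocytes 90 min after exposure to 0.2–100 uM test chemical (0.5% DMSO). Wells that stopped beating were excluded; EC05 from bidirectional DMSO-referenced fitting.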

Measured: AC50

Cc1c(O)cccc1O
inactive: [1] | [2]

Fc1ccc(Br)cc1
inactive: [1] | [2]

CCCCC1C(=O)N(c2ccccc2)N(c2ccccc2)C1=O
inactive: [1] | [2]

CCCCNS(=O)(=O)c1ccccc1
active: [7] 11.9 µM
not listed: [1] | [2] | [19] | [20]
inactive: all other assays above

CC1(C)CC(O)CC(C)(C)N1[O]
inactive: [1] | [2]

Clc1cc(Cl)c(Cl)c(Cl)c1Cl
inactive: [1] | [2]

CC(C)c1cccc(C(C)C)c1N
inactive: [1] | [2]

O=C(Cl)c1c(Cl)c(Cl)c(C(=O)Cl)c(Cl)c1Cl
inactive: [1] | [2]

CC=C(C)C(C)=O
inactive: [1] | [2]

CCNc1nc(NC(C)(C)C)nc(OC)n1
active: [2] 13.9 µM
inactive: [1]

C=CC(=O)OCC(C)OCC(C)OCC(C)OC(=O)C=C (stereo not given)
active: [1] 13.1 µM | [2] 3.06 µM

C=CC(=O)NCOCCCC
inactive: [1] | [2]

COc1ccc(C(=O)c2ccccc2)c(O)c1
inactive: [1] | [2]

Cc1noc(NS(=O)(=O)c2ccc(N)cc2)c1C
not listed: [1] | [2] | [6] | [7] | [8] | [9] | [19] | [20]
inactive: all other assays above

O=C(O)C(F)(F)C(F)(F)C(F)(F)C(F)(F)C(=O)O
inactive: [19] | [1] | [2]

CCCCCCCO
inactive: [1] | [2]

C[N+](C)(C)CCCNS(=O)(=O)C(F)(F)C(F)(F)C(F)(F)C(F)(F)C(F)(F)C(F)(F)C(F)(F)C(F)(F)F
active: [3] 15 µM and 7.64 µM | [4] 906 nM and 914 nM | [5] 4.2 µM | [2] 52.4 µM and 52.6 µM
inactive: [5] | [1]

CC/C=C\CCOC(=O)c1ccccc1O
inactive: [1]
active: [2] 7.02 µM

CC=C(C)C=CC=C(C)C
active: [1] 19.9 µM | [2] 12.3 µM

CCCCCCOC(=O)CCCCC(=O)OCCCCCC
inactive: [1] | [2]

Nc1cccc(N)n1
inactive: [1] | [2]

COC(=O)[C@H](Cc1ccccc1)NC(=O)[C@@H](N)CC(=O)O (H-Asp-Phe-OMe)
not listed: [1] | [2] | [6] | [7] | [8] | [9]
inactive: all other assays above
